# Screening results from PubChem BioAssay.
# This is a sample that favours compounds with a hit; in the whole collection about 3.9% have one here.
# CDK5 p35 inh = inhibitors of human CDK5/p35 kinase. 330,000 tested, 0.01% active. AID 488839. Recombinant CDK5/p35, ADP-Glo luminescence, 60 min. inhibition, % at 10 µM;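 active means highest replicate inhibition of at least 50% and at least 75% of replicates reaching 50%; inconclusive means only one of the two criteria met; inactive means both criteria failed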;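 further: plate controls were DMSO neutral control for no effect and GW8510 at 10 µM for full effect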
# Glyco luc inh = blocks N-linked glycosylation in D54 reporter cells; D54 ERlucT glycosylation luciferase reporter, 24 h; percent of 100 nM tunicamycin response; 360,000 tested, 0.23% active; reporter increase, % at 12.5 µM;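 active means mean luciferase reporter signal, scaled so untreated is 0 and the glycosylation-blocking control 100, at or above a set limit in every replicate; inconclusive means mean reaches the limit but not every replicate does; inactive means mean below the limit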;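 further: luciferase carries N-glycosylation sites so blocking glycosylation raises the light; 0% = median of neutral control wells and 100% = median of 100 nM tunicamycin wells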
# CASP6 VEID inh = blocks human caspase-6 cleavage activity; AID 686996; purified caspase-6, Z-VEID-R110 cleavage fluorescence; inhibition, % at 12.5 µM; 350,000 tested, 0.53% active; P55212;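 active means mean inhibition across replicates at least about 35%, with every replicate also reaching that limit, limit read from the data; inconclusive means only one of the two criteria met; inactive means neither criterion met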;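 further: 0% = median of neutral control wells and 100% = no fluorescence left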
# Target sequence (P55212 24-179 limits assumed): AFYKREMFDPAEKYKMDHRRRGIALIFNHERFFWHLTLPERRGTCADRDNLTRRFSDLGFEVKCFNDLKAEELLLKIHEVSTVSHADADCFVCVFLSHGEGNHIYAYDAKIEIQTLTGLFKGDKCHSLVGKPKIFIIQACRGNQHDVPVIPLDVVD
# Target sequence (P55212 194-293 limits assumed): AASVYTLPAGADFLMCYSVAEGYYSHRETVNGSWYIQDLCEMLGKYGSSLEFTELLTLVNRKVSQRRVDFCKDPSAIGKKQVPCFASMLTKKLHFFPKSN
# SUMO Mot1 rescue = inhibitors of SUMOylation pathway: yeast Mot1-301 growth rescue; S. cerevisiae Mot1-301 growth rescue, ATP luminescence, 38.5C; percent above DMSO median, 100 means doubled; growth rescue, % at 18.8 µM; 320,000 tested, 1% active;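 active means every valid replicate shows activation above 250% relative to neutral control wells; inactive means the rest, any valid replicate at or below 250%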;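 further: OY570 slx delta 5 strain wells were the positive control but not used for scaling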
# ALR inh = blocks human ALR sulfhydryl oxidase activity | P55789 | purified ALR, DTT oxidation, H2O2 HRP-luminol luminescence | inhibition, % (no concentration beside the values) | 290,000 tested, 3.8% active;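 active means mean replicate inhibition above about 79%, with every replicate also reaching it, limit read from the data; inconclusive means only one of the two criteria met; inactive means mean below limit and not every replicate reaching it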
# NSD2 inh = NSD2 (human) methyltransferase inhibition. O96028. NSD2 peptide methylation, AlphaScreen, 120 min. inhibition, % at 12.5 µM. 310,000 tested, 0.54% active. AID 743445; in the data active means inhibition above about 50%
# An asterisk follows results filed as active; ? = inconclusive; . = not tested or not shown.
SMILES,CDK5 p35 inh,Glyco luc inh,CASP6 VEID inh,SUMO Mot1 rescue,ALR inh,NSD2 inh
Cc1cc(Br)cc(C)c1NC(=S)NC(=O)CC(C)C,-0.6,-3.1,.,6.5,90.3*,-3.2
COC(=O)c1ccc(C2C(C(=O)c3ccc(C)o3)=C(O)C(=O)N2c2cc(C)on2)cc1 (stereo unspecified),1.4,4.7,10.5,-11.1,91.2*,1.2
Cc1ccc(C)c(OCCCN2CCc3ccccc3C2)c1,-0.4,-1.1,-2.2,320.5*,-11.0,-9.7
O=S(=O)(NCC(c1ccco1)N1CCN(c2ccc(F)cc2)CC1)c1ccc(F)cc1 (stereo unspecified),-3.7,-4.5,.,-13.5,32.8,-0.6
Oc1ccccc1C1=NCCNC(C(F)(F)F)=C1,0.2,0.5,-2.1,199.8,26.6,3.8
CCN(CC(=O)NCc1ccc(F)cc1)C(=O)/C=C/c1ccco1,4.4,1.2,0.9,-1.3,87.5*,1.5
Cn1c(=O)c2c(ncn2CC(=O)OCC(=O)c2ccc(OC(F)F)cc2OC(F)F)n(C)c1=O,.,0.3,54.6*,.,.,-1.2
COc1cc(/C=N/Nc2ccc(C(=O)O)cc2)cc(OC)c1OC,-1.7,3.3,8.6,-2.6,47.3,1.3
NC(=O)c1sc(=S)n(-c2ccc(Br)cc2)c1N,1.1,-3.4,1.4,6.4,95.5*,.
CN(C)c1cccc(C(=O)NNC(=S)NC2CC3CCC2C3)c1 (stereo unspecified),-0.1,-2.7,-4.2,0.6,84.6*,4.2
COCCNC(=S)Nc1ccccn1,-1.8,0.2,-1.6,176.1,0.2,1.6
c1ccc(-c2noc(CN3CCN(c4ccccc4)CC3)n2)cc1,1.0,0.3,0.2,-19.0,82.0*,.
Oc1[nH]c(N=C2N=c3ccccc3=N2)c2ccccc12,-1.2,117.3*,0.8,293.3*,-2.2,0.1
COc1ccc(NC(=O)Nc2ccc3c(c2)C(=O)N([C@@H](C)CO)C[C@@H](C)[C@H](CN(C)S(=O)(=O)c2ccc(Cl)cc2)OCCCC[C@@H](C)O3)cc1,.,.,1.3,.,.,.
Cc1cccc(N=C2NC(=O)S/C2=C\c2ccco2)c1,-1.0,-0.9,14.9,-15.8,-6.3,3.4
COCC#Cc1ccc([C@@H]2[C@@H](C#N)N(C(=O)NC3CCCC3)[C@@H]2CO)cc1,.,.,-1.5,.,.,.
Cc1ccc2nc(-c3ccccn3)c(NC3CCCC3)n2c1,1.8,-3.6,-0.7,-4.6,98.8*,.
CC(C)c1nc(SCC(=O)Nc2ccc(N3CCOCC3)cc2)c2ccccc2n1,-0.1,1.4,.,4.9,98.7*,6.1
O=C(NCCNCc1ccccc1)c1ccco1,0.2,-0.5,63.5*,.,.,3.0
CCC(=O)N1CCC1(C)C(=O)Nc1cccc2cccnc12 (stereo unspecified),.,1.4,78.0*,.,.,0.9
Cc1ccc(CC(=O)O/N=C(\N)Cc2ccc([N+](=O)[O-])cc2)cc1,-0.3,1.0,-0.4,139.3,34.9,-0.2
C[C@@H]1CN([C@H](C)CO)C(=O)c2cc(Br)cnc2O[C@@H]1CN(C)CC1CCCC1,.,.,0.7,.,.,.
COc1ccc(NC(=O)COC(=O)c2n[nH]c3ccccc23)cc1,.,.,.,.,.,-1.7
O=C(c1cccc(NC2=NC3CS(=O)(=O)CC3S2)c1)N1CCN(c2ncccn2)CC1 (stereo unspecified),1.0,3.2,1.2,0.9,-0.7,.
CSCCC(NS(=O)(=O)c1ccccc1F)C(=O)NCC(c1ccc(F)cc1)N1CCOCC1 (stereo unspecified),-0.5,0.1,-1.7,-9.4,-1.8,-0.5
C/C(=N/NS(=O)(=O)c1ccc(Cl)cc1)c1cccc(NC(=O)c2ccncc2)c1,0.9,1.9,91.9*,-9.9,-4.3,-0.5
CC=Cc1ccc2n(c1=O)C[C@@H]1[C@@H](CO)[C@H](C(=O)NCC(F)(F)F)N(CC)[C@H]21 (mixture of isomers),.,.,-1.4,.,.,.
c1ccc2c(c1)C1=NCCN1c1ccccc1-2,.,78.2*,-4.5,.,.,3.0
O=S(=O)(Nc1nc2ccccc2nc1NCCO)c1cccc(Cl)c1,-0.1,-1.5,.,-8.6,3.0,-0.5
